Data on 44 compounds can be found in article PMC4552634, “A New Set of Chemical Starting Points with Plasmodium falciparum Transmission-Blocking Potential for Antimalarial Drug Discovery” (PLoS ONE, 2015).

Like-named read-outs stand apart in the source and are kept apart here. Screen size: about 13,000 compounds; about 3,200 (25%) showed an effect of 50% or more. The list shows a part of the results.

For orientation: % Inhibition means the relative decrease from the control value, in per cent.

The subject of the assay is P. falciparum stage V gametocytes. Also on record: BacTiter-Glo ATP luminescence viability of purified stage V gametocytes in 384-well plates, per cent inhibition versus DMSO. To be noted: 48 h, 5 µM, inhibitor.

Turning to `COc1ccc2nccc([C@@H](O)CN3CCC(NCc4cnc5c(c4)NC(=O)CS5)C(F)C3)c2c1` (some centres unmarked) [TCMDC-141716], the “% Inhibition” value was found to be 19.26%.
Take `O=C(N[C@@H](Cc1ccccc1)C(=O)NC1CCCc2ccccc21)c1ccc(O)c(-c2cccc(C(F)(F)F)c2)c1` (some centres unmarked) [TCMDC-140820]: the “% Inhibition” value is listed as 23.49%.
For `CN(C)C(=O)c1cc(CNCc2ccccc2)ccc1-c1cccc(CNCc2ccc(-c3ccccc3)cc2)c1` [TCMDC-139617], the “% Inhibition” value was 33.8%.
The same measure, in the same setting: the figure for `CN1CCN(c2ccc(CNc3ccc4ncc(-c5cccc(OC(F)(F)F)c5)n4n3)cc2)CC1` [TCMDC-136690] is 11.23%.
Regarding `N#CN1CC[C@@H](OC(=O)N[C@@H]2C[C@H]2c2ccccc2)C1` [TCMDC-133724], the “% Inhibition” value worked out at 29.13%.
Still for that read-out and setting: as for `CN(/N=C/c1ccc(Cl)cc1)c1nc(NCCc2ccc(O)cc2)nc(N2CCNCC2)n1` [TCMDC-138544], the figure is 44.17%; as for `N#Cc1cccc(NC(=O)Nc2cccc(OC3CCN(Cc4ccccc4)CC3)c2)c1` [TCMDC-139545], 11.02%; as for `O=C(Cc1c(-c2ccccc2)[nH]c2ccccc12)NC1CCC(CN2CCC(c3c[nH]c4ccccc34)CC2)CC1` (stereo not drawn) [TCMDC-139909], 71.88%.
On the same count and under the same terms, the figure for `COc1ccc2nccc([C@@H](O)CN3CCC(NC[C@H](Cc4ccccc4)NC(=O)OC(C)(C)C)CC3)c2c1` [TCMDC-140729] is 28.25%.
`O=C(Nc1cccc(-c2csc(-c3nc4ccccc4[nH]3)c2)c1)c1cccnc1` [TCMDC-132403]: the “% Inhibition” value is recorded as 77.71%.
On the same count and under the same terms, the figure for `CCCc1cc(NCC)nc(Nc2ccc(F)cc2)n1` [TCMDC-134011] is 18.21%; for `O=C(Cn1cc(C(F)(F)F)cc(Cl)c1=O)N1CCN(S(=O)(=O)c2ccc(Cl)cc2)CC1` [TCMDC-123617] it is 70.99%.
Same read-out and setting: the figure for `COc1ccc(Br)cc1C1Nc2ccc3ccccc3c2C2=C1C(=O)CC(c1ccccc1)C2` (stereo not drawn) [TCMDC-125675] is 55.64%.
On to `CCC(C)C(COC(=O)c1cc(OC)c(OC)c(OC)c1)N(C)CCN(C)C(COC(=O)c1cc(OC)c(OC)c(OC)c1)C(C)CC` (stereo not drawn) [TCMDC-131453], for which the “% Inhibition” value came to 2.796%.
Still for that read-out and setting: the figure for `O=C(/C=C/c1ccc(Cl)cc1)NCCCCCN1CCCC(C(=O)Nc2ccc(Cl)cc2)C1` (centres unmarked) [TCMDC-136117] is 4.842%; for `COc1cccc([C@@H](CC(=O)Nc2cc(C(F)(F)F)ccc2OC)Nc2ccc(C#N)c3ccccc23)c1` [TCMDC-132309] it is 11.85%; for `COC(=O)c1ccccc1N1CCN(CCCCNC(=O)c2ccc(NC(=O)c3cc(Cl)cc(Cl)c3)cc2)CC1` [TCMDC-138235] it is 7.414%.
On the same count and under the same terms, the figure for `CCOC(=O)c1ccc(NC(=O)Nc2cccc(-c3ccc(-c4nc5ccc(C(F)(F)F)cc5[nH]4)cc3)c2)cc1` [TCMDC-133261] is -31.99%.
Consider `O=C(NCCCCN1CCCC2c3ccc(O)cc3CCC21)c1ccc(-c2ccccc2)cc1` (centres unmarked) [TCMDC-139084], for which, under “% Inhibition”, the “% Inhibition” value was -62.82%.
Consider `COc1ccc(CCNCCCCNCCc2ccc(OC)c3ccccc23)c2ccccc12` [TCMDC-137961], for which the “% Inhibition” value was found to be 106.4%.
As to `CO/C(=C\C=C\c1cc2cc(Cl)c(Cl)cc2[nH]1)C(=O)NCCCN1CCCC[C@H]1C` [TCMDC-139058], the “% Inhibition” value is on record as 98.53%.
Regarding `O=C(CNC1CCCCC1)Nc1cccc(C(=O)Nc2cccc(C(F)(F)F)c2)c1` [TCMDC-123711], the “% Inhibition” value was 29.34%.
Turning to `Cc1[nH]c(C)c(-c2ccc(CCc3ccc(F)cc3F)cc2)c(=O)c1Br` [TCMDC-135461], the “% Inhibition” value amounted to 65.46%.
Still for that read-out and setting: the figure for `O=C(Nc1ccc(-c2csc(-c3nc4ccccc4[nH]3)c2)cc1)Nc1ccc(F)c(F)c1F` [TCMDC-133221] is 23.86%.
Same read-out and setting: as for `COc1ccc(N(c2nc(-c3cc(Cl)ccc3Cl)cs2)C2CCNC2)cc1` (centres unmarked) [TCMDC-136655], the figure is 0.8137%.
The same measure, in the same setting: the figure for `COC(=O)c1cccc(OCCNC2CCN(C[C@H](O)c3ccnc4ccc(OC)cc34)CC2)c1` [TCMDC-140710] is -10.21%.
Take `N#Cc1ccc2c(c1)CCN(CCC1CCC(NC(=O)/C=C/c3cccc4cc[nH]c34)CC1)CC2` (stereo not drawn) [TCMDC-139671]: the “% Inhibition” value is -14.99%.
Take `CC(C)CN1C(=O)C(c2ccc(F)c(F)c2)=C(O)C1c1ccccc1` (centres unmarked) [TCMDC-141919]: the “% Inhibition” value was found to be 11.18%.
Same read-out and setting: as for `Cc1cc(Nc2ccc(Cl)c(Cl)c2)n2nc(C)nc2n1` [TCMDC-124417], the figure is -6.756%.
Turning to `CCCCCCCC1CCN(C[C@H](O)c2ccnc3ccc(OC)cc23)CC1` [TCMDC-139640], the “% Inhibition” value was found to be 6.722%.
With `O=c1cc(NCCCNCc2scc(I)c2I)[nH]c2ccccc12` [TCMDC-140908], the “% Inhibition” value is recorded as -12.68%.
`CSc1nc2cc3c(cc2n1C(=O)c1ccc(C)cc1)OCCO3` [TCMDC-125385]: the “% Inhibition” value came out at -23.6%.
The same measure, in the same setting: as for `CCC(C)NCC(O)(c1ccc(Cl)cc1)c1ccc(Cl)cc1` (centres unmarked) [TCMDC-123502], the figure is 68.55%; as for `Cc1cccc2[nH]c(-c3ccc(-c4cccc(NC(=O)c5cnn6cccnc56)c4)cc3)nc12` [TCMDC-136865], 23.94%; as for `CC(C)(C)c1ccc(-c2csc(NC(=O)CC(c3ccccc3)c3ccccc3)n2)cc1` [TCMDC-124604], -3.611%.
In the case of `CCN(CC)CCN(Cc1ccc(-c2ccc(C(F)(F)F)cc2)cc1)C(=O)Cn1c(CCc2cc(F)c(F)c(F)c2)nc(=O)c2ccccc21` [TCMDC-140944], the “% Inhibition” value is reported as 66.72%.
Still for that read-out and setting: the figure for `COc1ccc(CCn2c(=N)c(C(=O)NCc3cccnc3)cc3c(=O)n4cccc(C)c4nc32)cc1` [TCMDC-124470] is 92%; for `Oc1ccccc1-c1nc2cccnc2n1CCc1cccc(C(F)(F)F)c1` [TCMDC-135091] it is 14.7%.
Still for that read-out and setting: as for `Cc1cccc(OC(C)C(=O)Nc2cc(C(F)(F)F)ccc2N2CCOCC2)c1` (stereo not drawn) [TCMDC-125116], the figure is -67.15%.
With `O=C(Nc1cccnc1)c1cn(-c2ccccc2)nc1-c1cccs1` [TCMDC-124055], the “% Inhibition” value was -11.35%.
On the same count and under the same terms, as for `Cc1cccc2[nH]c(-c3ccc(-c4cccc(NC(=O)c5cccc(C(N)=O)c5)c4)cc3)nc12` [TCMDC-132197], the figure is 5.465%; as for `O=C(/C=C/c1ccc(I)cc1)NCCCCCN1CCC(c2c[nH]c3ccccc23)CC1` [TCMDC-139198], 49.23%; as for `Cc1ncccc1C(=O)Nc1cccc(-c2cccc(-c3nc4c(C)cccc4[nH]3)c2)c1` [TCMDC-136861], -23.88%.
The same measure, in the same setting: as for `Cc1ccc(F)c(OC2CCN(c3ccc(C(=O)NC4CC4)cn3)CC2)c1` [TCMDC-134036], the figure is 27.07%.
